About 79,000 compounds went through this panel and 15% of them were active in at least one assay; those are over-represented in the sample as a whole. Unmarked numbers belong to inactive results. Calls of active or inactive are those of the source. Rule as the data show it: active = growth inhibition above about 70%; inactive = the rest.

A short description of this experiment: NCI Yeast Anticancer Drug Screen. Data for the rad50 strain (AID 155).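 Also: 0% = growth of vehicle-only cultures of the same strain.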 Conditions: S. cerevisiae rad50 strain growth inhibition; at 50.0 µM; active compounds read high. In outline: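 Inhibition values express reduced yeast growth in compound-treated cultures relative to vehicle-treated controls.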
With `C[CH2][Sn]([CH2]C)([O]P(=O)(C[Si](C)(C)C)c1ccccc1)[O]P(=O)(C[Si](C)(C)C)c1ccccc1` (stereo not given), the growth inhibition is 0%.

Turning to `CC(C)(C)NC(=O)Oc1ccc(Br)cc1Br`, the growth inhibition was -1.5%. With `CC1(C)C=CC(=NO)C=C1`, the growth inhibition is -4.65%.

Turning to `NC(=S)N/N=C/c1ccncc1`, the growth inhibition was -25.8%. Then `O=C1CCCC(C(Sc2ccccc2)(Sc2ccccc2)Sc2ccccc2)C1` (stereo not given), with 62.2%.

`O=C(OC1CCC2(CC1)N=NC1(CCC(OC(=O)c3ccccc3)CC1)S2)c1ccccc1` (stereo not given): the growth inhibition was -1.15%. Then `CSc1nc(=O)cc(N)n1C`, with 1.65%; and `CSc1ccc(NC(=O)Nc2ccc(Cl)cc2C(=O)c2ccccc2)cc1`, with 96.5% (active). For `CC(=O)C1(N=Nc2ccc(S(N)(=O)=O)cc2)CCOC1=O` (stereo not given), the growth inhibition is 1.35%. For the compound `CC(C)=CCc1c(C)cc2cc3c(c(O)c2c1O)C(O)=CC(=O)C3(CC=C(C)C)C/C=C(\C)CO` (stereo not given), the growth inhibition was 54.6%. For the compound `CC(=O)Nc1cc2cc(NC(=O)C(Cl)(Cl)Cl)ccc2oc1=O`, the growth inhibition was -24.3%. Then `Cc1ccc(F)c(N)c1`, with 26.8%; and `CCCCCCCCCCCCCCCCCCCCCCC`, with -30.4%. The result for `CC(C)C(=O)/C=C/c1ccc(Br)cc1` reads 29.9%. Regarding `CN(C)CC1CCC/C(=C\c2ccccc2)C1=O` (stereo not given), the growth inhibition was 37.1%.

As to `CN(C)C(=O)c1ccc([N+](=O)[O-])cc1`, the growth inhibition was 21.1%. Then `O=C(N=Nc1c(O)[nH]c2ccccc12)C(=O)N=Nc1c(O)[nH]c2ccccc12`, with -4.95%. The result for `NC(=O)c1nnsc1N/N=C/c1ccc([N+](=O)[O-])cc1` reads 8.85%; that for `O=C1C(c2ccccc2)=C(O)c2cccc3cccc1c23`, -24.4%; that for `O=S1(=O)CCCCC1C(O)(c1ccccc1)c1ccccc1` (stereo not given), 96% (active). Then `CNc1nc2c(C)ccc3[nH]c(NC)nc3c-2n1`, with -22.2%; and `CCC(CC)C(=O)OCCCC1CCCO1` (stereo not given), with 12.9%; and `CC(=O)OCC1OC(n2nnc3c(=O)n(C)c(=O)[nH]c32)C(OC(C)=O)C(OC(C)=O)C1OC(C)=O` (stereo not given), with 9.45%.

For `CC1COCOC1c1ccc2c(c1)OCO2` (stereo not given), the growth inhibition is 17.6%. Then `Nc1ccc(OCC(O)N2C(=O)c3ccccc3C2=O)cc1` (stereo not given), with -46.2%; and `O=C(O)/C=C/SCc1ccccc1`, with 10.2%. The result for `Cc1cc(O)c(C(c2ccc(C#N)cc2)c2c(O)cc(C)[nH]c2=O)c(=O)[nH]1` reads -1.05%; that for `CCOC(=O)Nc1nn(-c2ccc3ccccc3n2)c(=O)[nH]1`, 15.7%; that for `CCN(CC)CCCCNc1ccnc(N)n1`, -8.65%. The result for `Cc1cc(Cc2cccc3ccccc23)nc2c1ccc1ccccc12` reads 0.85%; that for `Clc1ccccc1-c1c2ccccc2cc2c1ccc1ccccc12`, -12.1%. With `CCn1c(SCC(=O)N/N=C/c2ccccc2)nc2ccccc2c1=O`, the growth inhibition is 5.65%. The result for `COc1ccc2c(c1)OCc1c-2oc2ccccc2c1=O` reads -24.8%; that for `CC12CC3(C)CC(C)(C1)CC(C(NC(C)(C)C)C(=O)O)(C2)C3` (stereo not given), 16.8%; that for `COc1ccc(C2CN=NN2c2ccc([N+](=O)[O-])cc2)cc1` (stereo not given), -18.4%. The result for `CC(=O)C1=C(C)C2CC3(C)CC(C2(C)C1)C3(C)C` (stereo not given) reads 8.45%. Then `COC(=O)CCc1ccc(N)cc1`, with 4.85%. Turning to `N#C/C(=N\Nc1ccc(F)cc1)C(=O)C1CC1`, the growth inhibition is 9.1%. As for `CC(=O)NC(Cc1ccccc1)C(=O)Nc1ccc(C)cc1` (stereo not given), the growth inhibition was 14.3%.

As to `COC(=O)N/N=C(/CC1(O)C(=O)Nc2ccc([N+](=O)[O-])cc21)c1ccccc1` (stereo not given), the growth inhibition is 48.3%.

Values taken from PubChem BioAssay (NCI).
